This is a sample that favours compounds with a hit; in the whole collection about 0.4% have one here.
AID504770 – growth inhibition of E. coli YBA685, primary screen, V. cholerae RctB inhibitors; E. coli YBA685 rctB-dependent plasmid, OD600 growth, 3 h; hits give low values; z-score (no concentration beside the values); hit rate 0.27% among 130,000; AID 504770, 2011; in the data active = z-score below about -2, passing the limit was not always enough
CapD inh – Bacillus anthracis CapD inhibitors, primary screen, biochemical, fluorescence intensity | CapD gamma-glutamyltranspeptidase (Bacillus anthracis Ames Ancestor) | hit rate 0.23% among 140,000 | z-score (test concentration not listed) | purified CapD enzyme, fluorescence intensity read-out; hits give low values; in the data active = z-score mostly below about -2.9, no sharp cut-off; inactive = mostly above about -1.9
* = called active by the depositor; . = no result given; ! = not confirmed by another sample.

SMILES	AID504770	CapD inh
Cn1c(=O)c2cn(-c3ccccc3)cc2n(C)c1=O	1.9	4.1
COC(=O)c1ccccc1-n1cnc2ccccc2c1=O	0.4	2.8
Cc1sc2ncnc(N3CCc4ccccc43)c2c1C	-0.85	.
CCOC(=O)/C(C#N)=C/Nc1ccn[nH]1	1.6	-1.9
Oc1c(C(c2ccccc2)N2CCOCC2)ccc2cccnc12 (centres undefined)	-0.35	-0.8
O=C(O)COc1cc(OCC(=O)O)c2c(-c3ccccc3)cc(=O)oc2c1	0.15	.
CC(=O)SC(CC(=O)O)c1nc2ccccc2s1 (centres undefined)	-0.65	-5.6*
CC1CC(OCC(O)CN)CC(C)(C)C1 (centres undefined)	-2.2*	.
S=C1NC(c2ccc(OCc3ccccc3)cc2)=CC(c2ccccc2Cl)N1 (centres undefined)	.	-0.24
O=C(O)CN1C(=O)/C(=C\c2cc([N+](=O)[O-])ccc2O)SC1=S	.	-5.2*
CCOc1ccc(C(=O)N[C@H](C(=O)NC2CCCCC2)C(C)C)cc1	2	.
c1ccc(-c2nnsc2-c2nc3ccccc3[nH]2)cc1	-0.2	1.6
O=C1C=CC(=O)N1c1cccc(Cl)c1	-4*	-0.07
CCOC(=O)c1sc(NC(=O)c2sc3nc[nH]c(=O)c3c2C)nc1C	.	0.57
N#C/C(C(=O)N1CCCCC1)=C(/S)Nc1ccccc1	0.3	-1.9
COc1ccc(C(=O)O/N=C/c2ccc(OCc3ccccc3)cc2)cc1	.	0.59
C=CCN1C(=O)c2ccc(C(=O)OCc3nc4cc(C(=O)OC)ccc4c(=O)[nH]3)cc2C1=O	0.3	.
Cn1c(=O)n(C)c2cc(S(=O)(=O)N(Cc3ccccc3)C(=O)c3ccncc3)ccc21	-0.95	-7.6*
CCCN1CCC(N(C(=O)c2ccc(NC(=O)Cc3ccc(Cl)cc3)cc2)C2CC2)CC1	.	-0.32
C=CCOC(=O)CCC(NC(=O)c1nc(C)oc1C(F)(F)F)C(=O)OCC=C (centres undefined)	.	-0.35
Cc1cc(C)c2c(=O)[nH]n(C3CCCC3)c2n1	-0.4	1.5
O=C1C2CC=CCC2C(=O)N1CN(Cc1ccccc1)Cc1ccccc1 (centres undefined)	-0.5	.
O=C1CCCC(O)=C1N=Nc1cccc(C(=O)O)c1	1.1	.
CC(C)n1c(O)c(N=NC(=S)NC2CCCCC2)c2ccccc21	-2.9*	.
CCOC(=O)C1=C(N)OC2=C(C(=O)CC(C)(C)C2)C1c1cccc(Cl)c1 (centres undefined)	.	-0.005
SMILES	AID504770	CapD inh
COc1ccc(CCNC(C#N)c2ccc(Cl)c(Cl)c2)cc1OC (centres undefined)	.	0.93
COc1cccc(CO/N=C/c2cccn2-c2nccc(OC)c2C#N)c1	.	-0.56
COc1ccc2oc(/C=C/N(C)C)c(C(=O)c3ccc(Br)cc3)c2c1	0.4	-3.3*
O=C(c1ccc(N2CCc3ccccc32)s1)N1CCCCCC1	-0.5	74
O=C(CSc1cn(Cc2ccccc2)c2ccccc12)N1CCCC1	0.3	0.055
Cc1cc(-n2c(SCc3cc(=O)n4c(C)cccc4n3)nc3n[nH]c(C)c3c2=N)ccc1Cl	.	0.09
CC(=O)CC(=O)c1c(C)[nH]n(-c2ccccc2)c1=O	.	-0.73
O=C(Nc1ccccc1)c1cc(Cl)ccc1O	-2.7*	42
O=C1c2cccc3c(Br)c([N+](=O)[O-])cc(c23)C(=O)N1c1cccc([N+](=O)[O-])c1	.	-0.64
CCN(CC)c1ccc(/C=C(/C#N)C(=O)NC(C)C)o1	-3.4*	.
CC(=O)Oc1ccc(C2Nc3ccc(C(C)=O)cc3C3C=CCC32)c(OC(C)=O)c1 (centres undefined)	.	1.3
C=CCSc1nnc(NC(=O)NC2CCCCC2)s1	-2.8*	.
COc1ccc(CCNC(=O)C(C(C)C)N2C(=O)c3ccccc3C2=O)cc1 (centres undefined)	0.45	-4.8*
C/C(CCc1ccc2c(c1)OCO2)=N\Nc1nc(C)cc(C)n1	0.6	.
O=C(NNC(=O)c1ccccc1-n1cccc1)OCCc1ccc(F)cc1	.	0.87
Cc1nnc(C)n1/N=C/C=C\c1ccco1	2.1	-4.4*
CN(C)/C=C/C=C1\CC/C(=C\C=C\N(C)C)C1=O	0.95	-7.3*
O=C(Nc1ccccc1)c1ccc(F)cc1	-0.85	.
CC(C(=O)Nc1ccccc1)C(=O)Nc1ccccc1	-1.5	-0.065
CNC1(C#N)CCCCC1	-0.4	.
CCc1ccccc1N(C)S(=O)(=O)c1c(C)noc1/C=C/N1CCOCC1	-0.5	-3.4
Cc1ccc2nc(NCc3ccccc3)[nH]c2c1	-2.2*	-0.35
O=P1(Nc2ccc(Cl)cc2)CC=CC1	-0.55	.
COc1ccc2nc3oc(C(=O)NCCC4=CCCCC4)cc3cc2c1	-5.2*	0.34
Cc1ccc(-c2cccc(=O)o2)cc1	-1	-4*
SMILES	AID504770	CapD inh
O=C(O)CCC(=O)OC[C@@H](NC(=O)C(Cl)Cl)[C@H](O)c1ccc([N+](=O)[O-])cc1	-1.2	0.17
O=C(NCc1ccc(S(=O)(=O)N2CCOCC2)s1)c1ccc(Cl)cc1	-0.35	-0.41
Cc1noc(/C=C/N(C)C)c1S(=O)(=O)NC1CCCCC1	0	-4.2*
COc1cccc(OCC(=O)Nc2cccc(C(=O)O)c2C)c1	-0.15	0.51
CN(C)c1nc(-c2ccccc2)[n+](C)s1	-4*!	-0.17
CC(=O)Nc1cc(Cl)ccc1Cl	1	.
O=C(Nc1ccccc1)Nc1ccc2nnsc2c1	-1.5	-0.72
O=c1[nH]c(-c2cccnc2)nc2ccccc12	2	-0.31
O=C(CC(c1cccs1)N1Cc2ccccc2C1=O)NCCN1CCOCC1 (centres undefined)	-2.2*	0.1
O=C(NN1S(=O)(=O)c2ccccc2S1(=O)=O)c1cscn1	.	-6*
CCC1C/C(=C/c2ccco2)C(=O)/C(=C/c2ccco2)C1 (centres undefined)	0.1	-2.5
OC(CN(C1CCCCC1)C1CCCCC1)Cn1c2ccc(Cl)cc2c2cc(Cl)ccc21 (centres undefined)	.	-0.085
O=C(NCCc1ccccn1)c1ccccc1OCc1ccccc1	-0.25	-0.57
CCN1CCCC(N2C(=O)OC(C)(C)C2(C)O)C1 (centres undefined)	.	-0.54
CCOC(=O)/C=C1\SCC(=O)N1CCN1CCCc2cc(C)ccc21	0.05	.
Cc1ccc(N=c2ssc3c2-c2cc(C)c(C)cc2NC3(C)C)cc1	.	-0.43
CN(C)Cc1ccccc1CN	-3.7*	.
CCc1ccccc1N1CCN(C(=O)c2ccc(Cl)cc2)CC1	-0.3	0.27
Cc1cc(C)c(C=C2C(=O)OC(C)(C)OC2=O)[nH]1	-0.75	-4.1
COC(=O)Cc1cc(=O)[nH]c(SCC2CCCCO2)n1 (centres undefined)	-0.25	.
Cc1cc2nc(N3C(=N)SCC3=O)sc2cc1C	0.35	.
O=c1c2cc(NC(=S)NCc3ccc4c(c3)OCO4)ccc2nc2n1CCCCC2	0.3	0.14
CC1CCN(c2nc3nonc3nc2Nc2ccc(F)cc2)CC1	1.4	.
Cc1c(C(=O)N(C)C)sc2nc(SCC(=O)NCc3ccco3)n(CCc3ccccc3)c(=O)c12	-0.8	-0.64
COc1ccccc1/C=C1/C(=O)ON=C1C	-2.8*	0.06
SMILES	AID504770	CapD inh
CC(=O)Nc1ccc(N/C=C/C(=O)c2ccco2)cc1	1.9	-5.8*
O=C(Nc1ccccc1Cl)c1cc2c(s1)CCC2	-1.5	0.03
N#CC(C#N)=C(N)/C(C#N)=C/c1ccc(-c2cccc(C(=O)O)c2)o1	-0.6	-4*
Cc1nnc2c(Nc3ccccc3I)nc3nonc3n12	-2.8*	.
O=C(O)c1cc(-c2ccco2)nc2ccc(Br)cc12	2	37
CN(C)/C=C1\SC(=O)N(c2ccccc2)C1=O	1.1	-6.4*
COC(=O)CSc1ncnc2sc3c(c12)CCCC3	.	-0.12
CCN1C(=O)/C(=C\c2ccc(OC)cc2)C(C(=O)OC)=C1C	-0.4	-4.9*
